# This excerpt belongs to a sample that is enriched for hits.
# ERK EGF inh: EGF-driven ERK pathway inhibition. HEK293-V1b, EGF-stimulated phospho-ERK AlphaScreen. Potency, µM (titrated, usually from 11.5 µM), inactives show top-dose activity change, negative = inhibition, hits mostly inhibitors. actives 0.41% (n = 130,000); active means well fitted inhibition curve with a large enough effect;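 further: plate controls were stimulated vehicle wells for no effect and unstimulated vehicle basal for full effect; nearly all actives have a fitted effect of over 55% in size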
#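 Phospho-ERK1/2 measured by AlphaScreen (SureFire) after 5 min 25 nM EGF stimulation of V1b-expressing HEK293 cells preincubated 30 min at 37C with titrated compounds; data scaled to DMSO and EGF controls, Hill-fitted AC50.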
# Active calls of the source: *; ! = not confirmed by another sample; [ ] = remark or other dose. Potency means the concentration at half of the fitted maximal effect.
SMILES,ERK EGF inh
CN(C)c1ccnc(-c2cccc(NS(C)(=O)=O)c2)n1,15.8%
CCCCCCCCCCOCCC(=O)O,-1.1%
COC(=O)c1cccc(NC(=O)c2ccccc2)c1,-1.6%[57.5 µM]
CCN1C(=O)/C(=C/C2=Cc3ccccc3OC2C)SC1=S (stereo not given),15.8µM*
O=c1onc2cnc3ccccc3n12,23.9%
Cc1ccc(CNC(=O)c2nn(C)c(C)c2[N+](=O)[O-])cc1,8.3%
Cc1sc2ncnc(N/N=C/c3cccc(O)c3)c2c1C,14.6%
CC(O)C(NS(=O)(=O)c1ccc(Cl)cc1)C(=O)OCC(=O)c1c[nH]c2ccccc12 (stereo not given),9.3%
Clc1ccccc1C(c1ccccc1)(c1ccccc1)n1ccnc1,22.4µM*!
Cc1cccc(NC(=O)c2ccc(OC3CSC3)cc2)c1,0.0%
CCCCC[C@H](O)/C=C/[C@H]1OC(=O)C[C@H](O)[C@@H]1C/C=C\CCCC(=O)O,-4.1%
CC(C)=CCc1c(O)cc2occ(-c3ccc4c(c3)OCO4)c(=O)c2c1O,22.4µM*
CCCCCCCc1cc2c(cn1)=C(OC)C(C)(OC(C)=O)C(=O)C=2Cl (stereo not given),-0.1%
CCOC(=O)c1sc(Nc2nc3c(OC)cccc3s2)cc1C,25.1µM*
CC(C)Oc1ccc(-c2nc(NCC3CCCO3)c3ccccc3n2)cc1 (stereo not given),31.6µM*
CN(C)S(=O)(=O)c1cccc(NC(=S)N/N=C/c2ccco2)c1,-5.7%[57.5 µM]
Cc1ccc2cc(CCNC(=O)c3cc4ccccc4o3)c(=O)[nH]c2c1C,31.6µM*
Clc1ccccc1CNc1ncnc2nc[nH]c12,0.1%
COc1cc(NS(C)(=O)=O)ccc1Cc1c2ccccc2nc2ccccc12,18.5%
O=C(NCCc1cn2ccccc2n1)c1cc(COc2ccc3ncccc3c2)on1,28.2µM*
O=S(=O)(O)c1ccc(N=Nc2ccccc2)cc1,-2.5%[57.5 µM]
Cc1cc(N)c2ccccc2[n+]1CCCCCCCCCCCCCC[n+]1c(C)cc(N)c2ccccc21,28.2µM*
CCOc1ccc(-c2cc(C(=O)NCC3CCCO3)c3ccccc3n2)cc1 (stereo not given),2.0%
CCCCC/C=C\C/C=C\C/C=C\CCCCC(=O)NC(C)C(=O)O (stereo not given),-1.1%
COc1ccc(S(=O)(=O)N2CCOCC2)cc1Br,0.5%
SMILES,ERK EGF inh
COCCN(CCOC)c1nc(C)nc2c1nc(-c1ccccc1)n2CCN(C)C,-9.8%
CCN1C(=C(C#N)C#N)C=Cc2cc(C)ccc21,-5.1%
O=C1c2cc(Br)ccc2O[C@@H](c2ccc3c(c2)OCO3)[C@@H]1O,2.6%
COc1cccc([C@@H]2Oc3ccc(OC)cc3C[C@H]2OC(=O)NCc2ccco2)c1,-8.4%
Nc1ccccc1SSc1ccccc1N,26.8%[57.5 µM]
c1ccc2c(N3CCNCC3)nc(-c3ccoc3)nc2c1,18.1%
COc1ccc2nc(N=NC3=C(O)CC(C)(C)CC3=O)sc2c1,0.9%
CC(C)(C)c1cc(Br)c(O)c(N=Nc2ccc(S(=O)(=O)N3CCOCC3)cc2)c1,25.1µM*
COC(=O)[C@@H]1[C@@H]2C[C@H]3c4[nH]c5ccccc5c4CCN3C[C@@H]2CC[C@@H]1O,6.5%
COc1ccc(N2CCN(c3ccc(C(N)=O)cc3[N+](=O)[O-])CC2)cc1,1.3%
CCCn1c(-c2ccc(F)cc2)nc2c(NCCCN3CCCCC3C)nc(C)nc21 (stereo not given),-0.2%
COc1ccc(C(=O)/C=C/c2ccc(N3CCCCC3)c([N+](=O)[O-])c2)cc1,31.6µM*
Cc1[nH]n(-c2ccccc2)c(=O)c1N=Nc1ccc2c(c1)OCCO2,12.6µM*
OCCCNc1ncnc2sc(-c3ccccc3)cc12,5.9%
COC(CNC(=O)C(C)n1nc(C)c2ccccc21)OC (stereo not given),3.0%
O=C(O)c1ccccc1C(=O)c1ccc(N2CCCC2)c([N+](=O)[O-])c1,-1.0%
C=CCN1C(=O)S/C(=C/c2ccc(Sc3nc4ccccc4[nH]3)o2)C1=O,25.1µM*
C=C1C[C@@]23C[C@]1(O)CC[C@@H]2[C@]12C=C[C@@H](O)[C@](C)(C(=O)O1)[C@H]2[C@H]3C(=O)O,-7.2%[25.7 µM]
COc1ccc(CCNc2ncnc3sccc23)cc1OC,-1.8%
C/C(N)=C(/C#N)C(=O)CSc1ccccc1F,-6.8%
c1ccc2c(NCC3CCCO3)nc(N3CCCCC3)nc2c1 (stereo not given),6.0%
NC(Cc1cc(I)c(Oc2cc(I)c(O)c(I)c2)c(I)c1)C(=O)O (stereo not given),0.2%
CCOC(=O)N/N=C/c1ccccc1-c1cc(OC)ccc1OC,-0.9%
CCC1=C(OC(=O)N(CC)CC)N2C(=O)OC(=NCCOC)[C@]2(C)[C@H]2C1=CC[C@H]1C(=O)N(CC(=O)OC)C(=O)[C@H]12,7.2%
CN(C)S(=O)(=O)c1cccc(-c2csc(N/N=C/c3ccco3)n2)c1,22.4µM*
SMILES,ERK EGF inh
Cc1cc(O)c(C=O)c2c1C(=O)Oc1c(COC(=O)/C=C/C(=O)O)c(O)c(C(=O)O)c(C)c1O2,-5.5%
C=CCC(C)(O)/C=C/c1ccccc1 (stereo not given),-5.1%
N#Cc1ccc(CS(=O)(=O)c2ccccc2)cc1,-2.8%
Cc1ccc2ncnc(Nc3ccccc3)c2c1,3.55µM*
O=S(=O)(CCc1ccccc1)c1nnnn1-c1ccccc1,0.8%
CCN1/C(=C2\OC(=S)N(C)C2=O)C=Cc2ccccc21,-2.4%
O=C(O)c1ccc(COc2ccccc2/C=C2\NC(=O)N(Cc3ccccc3F)C2=O)cc1,35.2%
COc1ccccc1-c1nc2ccccc2nc1-c1ccccc1OC,2.2%
COc1ccc(OCC(Cn2cnc3ccccc32)OC(C)=O)cc1 (stereo not given),-2.6%
Cc1ccc(O)c(N=Nc2ccc(S(=O)(=O)N3CCOCC3)cc2)c1,8.8%
COc1cccc(-c2ccc3ncnc(NC4CCNCC4)c3c2)c1,34.5%
O=C(N/N=C/c1cn(-c2ccccc2)nc1-c1cc2ccccc2o1)c1ccncc1,1.0%
Cc1sc2ncnc(N)c2c1C,-6.9%[57.5 µM]
C=C(Nc1ccc(OC)cc1)C(=O)OC,-4.9%
CCN(CC)CCC[C@H](C)Nc1c2ccc(Cl)cc2nc2ccc(OC)cc12,-4.1%[25.7 µM]
COCc1ccc(CN2CCc3c([nH]c4ccccc34)C2C(C)(C)C)o1 (stereo not given),-4.7%
CCCCCCCCCCCCCCC[C@@H](O)[C@H](CO)NC(=O)CCCCCCC,1.0%
Fc1ccc([C@H]2CCNC[C@H]2COc2ccc3c(c2)OCO3)cc1,-1.7%
COC(=O)/C(Cc1cc(Br)c(OC)c(Br)c1O)=N/O,-3.4%
C1=C(CN2CCOCC2)COc2c1cccc2OC[C@@H]1CNCCO1,9.3%
C=CCOC(=O)N[C@H](/C(C(=O)OC)=C(\C)NCc1ccccc1)c1cccc(C(F)(F)F)c1,1.4%
Cc1cc(=O)c2c(O)c3c(O)cc(=O)c4c3c3c(cc(O)c1c23)C(C)(C)C=4O,-14.5%
COC1=C(Nc2ccc(OC)cc2)C(=O)c2ccccc2C1=O,12.6µM*
CN(C)CCCN(C(=O)c1sc2ccccc2c1Cl)c1nc2ccc(F)cc2s1,-0.3%
O=C(O)c1ccc(C(=O)C(=O)c2ccccc2)cc1,-0.4%[57.5 µM]
C=CCN1C(=O)S/C(=C\c2ccc3c(c2)n(C)c(=O)n3C)C1=O,-1.5%
Cc1ccc(/C=C2\C(=O)Nc3ccccc32)o1,4.0%
O=C(O)c1ccc(COc2ccc3ccccc3c2/C=C2/NC(=O)N(Cc3ccc(F)cc3)C2=O)cc1,35.5µM*
COc1ccc2c(c1OC)C(Cc1ccccc1)N1CCc3cc4c(cc3C1C2)OCO4 (stereo not given),-10.2%
